Results filed as inconclusive are left out. Activity calls are given as the source filed them. Calls come from the whole dose curve; as a rule, active = well fitted cell-killing curve with a large enough effect; inconclusive = small, poorly fitted or top-dose-only effect, or effect the other way; inactive = no such curve, though single readings can be large or run the other way.
Potency is the fitted concentration of half-maximal effect.

This assay concerns Tov-21-G. Briefly: Confirmatory qHTS for gynecologic anti-cancer compounds from libraries of approved drugs and bioactive compounds. Note: nearly all actives have a fitted effect of over 55% in size. Particulars: gynecologic cancer cell panel viability, ATPlite luminescence, 48 h; series mostly up to 57.7 µM. The method, boiled down:
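Seeding 1,000 cells per well preceded overnight (16 h) attachment, after which 48 h drug treatment across 57.5 uM–0.977 nM (11 points) was applied. Remaining cellular ATP, detected by ATPlite luminescence, defined IC50.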
`O=C(O)Cc1ccccc1`: the Potency entry was “inactive”. To `CCNC(=O)C[C@@H]1N=C(c2ccc(Cl)cc2)c2cc(OC)ccc2-n2c(C)nnc21` belongs 0.685 µM (active); to `CCOc1ccccc1-n1c(C(C)N2CCN(C(=O)COc3ccc(Cl)cc3)CC2)nc2ccccc2c1=O` (stereo unspecified), 1.72 µM (active); to `CCN1CCN(C(=O)Cc2ccc(Nc3ncc(F)c(Nc4ccc(C(=O)Nc5ccccc5Cl)cc4)n3)cc2)CC1`, “inactive”. With `C/C=C(/C)C(=O)O[C@H]1C(C)=C2[C@H]([C@@H]1OC(=O)CCCCCCC)[C@@](C)(OC(C)=O)C[C@H](OC(=O)CCC)[C@@]1(O)[C@H]2OC(=O)[C@@]1(C)O` the figure was 13.7 µM (active); with `Cc1sc2c(c1C)C(c1ccc(Cl)cc1)=NC(CC(=O)OC(C)(C)C)c1nnc(C)n1-2` (stereo unspecified), 1.22 µM (active).

These data come from PubChem BioAssay AID1345085 (National Center for Advancing Translational Sciences (NCATS), 2018).
